Experimental findings from PubChem BioAssay (NCI) are described below.

Common to all, as to test: NCI-60 one-dose screen, 48 h (100 = growth as untreated, 0 = no growth, -100 = all killed)
Conditions in all cases: 10 µM unless noted

Assay [1] relates to NCI-H23 lung.
Assay [2] deals with NCI-H226 lung.
For assay [3], the system named is NCI-H322M lung.
Assay [4] concerns HOP-62 NSCLC.
Assay [5] relates to NCI-H460 lung.
In assay [6] the test system is HOP-92 NSCLC.
In assay [7] the test system is NCI-H522 lung.
The subject of assay [8] is A549/ATCC NSCLC.
Assay [9] deals with 786-0 renal.
Assay [10] concerns COLO 205 colon.

Where “and” joins values, the source holds several entries; their conditions need not be identical. Identical values can stand only once. The panel holds about 83,000 compounds, 20% with a hit somewhere; the sample as a whole holds those more often.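 Results are percent growth after 48 hours of single-concentration exposure. 100 means growth as in untreated cells, lower positive values show inhibition; negative values down to -100 show cell death.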 Calls of active or inactive are those of the source. Rule for the calls: active = growth percent below 10; inactive = the rest.

With `O=S(OO)c1cc(Cl)c(O)c(Cl)c1` (stereo not given), the growth in assay [1] is 101% (inactive); in assay [2] it was 109% (inactive); in assay [3], 97.7% (inactive); in assay [4] it was 105% (inactive); in assay [5], 102% (inactive); in [6], 92.1% (inactive). The growth in assay [7] was 102% (inactive); in assay [8], 94.7% (inactive); in assay [9], 97.1% (inactive); in [10], 117% (inactive).
With `C/C(=C\c1ccn(-c2ccc(N)c(C(F)(F)F)c2)n1)[C@@H]1C[C@@H]2O[C@]2(C)CCC[C@H](C)[C@H](O)[C@@H](C)C(=O)C(C)(C)[C@@H](O)CC(=O)O1`, the growth in assay [1] was 32.9% (inactive); in [2], 52% (inactive); in [3], 23.2% (inactive); in assay [4] it was 41% (inactive); in assay [5] it was 12.7% (inactive); in [6], 52.4% (inactive). Also, the growth is 30.3% (inactive) in assay [7], 31.1% (inactive) in assay [8], 27.4% (inactive) in [9] and -16.5% (active) in assay [10].
For `CN(C)c1ccc([N+](=O)[O-])c([N+](=O)[O-])c1`, the growth is 109% (inactive) and 96.9% (inactive) in [1]; 113% (inactive) and 105% (inactive) in assay [2]; 111% (inactive) and 101% (inactive) in assay [3]; 113% (inactive) and 122% (inactive) in assay [4]; 110% (inactive) and 109% (inactive) in [5]; 101% (inactive) and 104% (inactive) in [6]. The growth in assay [7] is -70.3% (active) and 64.7% (inactive); in assay [8], 101% (inactive) and 88.3% (inactive); in assay [9], 116% (inactive) and 106% (inactive); in [10], 106% (inactive) and 122% (inactive).
`Cc1ccc(NC2=N[C@]34CC(=O)CC[C@]3(C)[C@H]3CC[C@]5(C)C(=O)CC[C@H]5[C@@H]3C[C@@H]4S2)c(C)c1`: the growth in [1] was 54.2% (inactive); in [2], 72.8% (inactive); in [3] it was 79.5% (inactive); in assay [4], 45.7% (inactive); in assay [5], 45.8% (inactive); in [6], 65.9% (inactive). Moreover, the growth in [7] is 24.6% (inactive); in [8], 61.1% (inactive); in assay [9], 5.54% (active); in [10] it was 62.4% (inactive).
Regarding `CC[C@H](C)[C@H](NC(=O)CN(C)C)C(=O)N(C)[C@H](C[C@@H](OC(C)=O)c1nc(C(=O)NC23CC(C(=O)OC)(C2)C3)cs1)C(C)C`, the growth in assay [1] was 33.3% (inactive); in [2] it was 35.2% (inactive); in assay [3], 39.2% (inactive); in assay [4], 20.1% (inactive); in [5] it was 7.29% (active); in [6], 57.2% (inactive). Besides, the growth was 12% (inactive) in assay [7], 19.3% (inactive) in assay [8], 26.4% (inactive) in assay [9] and -35.8% (active) in [10].
Consider `C[C@]12CCC(=O)C[C@@H]1CC[C@@H]1[C@@H]2CC[C@]2(C)[C@@H](OC(=O)N(CCCl)N=O)CC[C@@H]12`, for which the growth in assay [1] is 29.5% (inactive); in assay [2], 45.8% (inactive); in assay [3], 49.3% (inactive); in assay [4] it was 23.9% (inactive); in assay [5], -64% (active); in [6] it was -8.11% (active). The growth in assay [7] is 22.3% (inactive); in [8], 28.2% (inactive); in assay [9] it was 14.2% (inactive); in assay [10], 31.8% (inactive).
Consider `COC[C@H]1OC(=O)c2coc3c2[C@@]1(C)C1=C(C3=O)[C@@H]2CCC(=O)[C@@]2(C)C[C@H]1OC(C)=O`, for which the growth is 56.5% (inactive) in assay [1]; 62.5% (inactive) in assay [2]; 35.3% (inactive) in assay [3]; 57.7% (inactive) in assay [4]; 43% (inactive) in assay [5]; -0.194% (active) in assay [6]. The growth is 48.4% (inactive) in assay [7], 10.1% (inactive) in [8], 39.3% (inactive) in assay [9] and 65.2% (inactive) in assay [10].
As to `COc1ccc(C(C#N)C(C)=O)cc1` (stereo not given), the growth in assay [1] is 97.9% (inactive); in assay [2], 99.9% (inactive); in assay [3] it was 135% (inactive); in assay [4], 98.8% (inactive); in assay [5], 102% (inactive); in assay [6], 111% (inactive). The growth in [7] was 82.5% (inactive); in [8], 101% (inactive); in [9] it was 107% (inactive); in [10], 106% (inactive).
As for `Cc1cc(C(C)(C)C)ccc1O`, the growth in assay [1] was 90.9% (inactive); in assay [2], 92.2% (inactive); in assay [3], 104% (inactive); in assay [4] it was 102% (inactive); in assay [5] it was 105% (inactive); in assay [6], 94.4% (inactive). The growth in [7] was 102% (inactive); in assay [8] it was 104% (inactive); in assay [9] it was 111% (inactive); in assay [10], 107% (inactive).
Regarding `CCCCn1c(=O)c(C(=O)NCc2ccccc2Cl)c(O)c2ccccc21`, the growth was 54.1% (inactive) in [1]; 63% (inactive) in assay [2]; 75.2% (inactive) in assay [3]; 76.9% (inactive) in [4]; 67.6% (inactive) in assay [5]; 66.9% (inactive) in assay [6]. Besides, the growth in assay [7] is 73.4% (inactive); in assay [8] it was 58% (inactive); in [9], 52.2% (inactive); in assay [10] it was 92.8% (inactive).
As to `COC(=O)[C@@H](C)C[C@H](Cc1ccccc1)NC(=O)c1cccc([C@@H](C[C@H](C(C)C)N(C)C(=O)[C@@H](NC(=O)[C@H]2CCCCN2C)C2CC2)OC(C)=O)n1`, the growth in assay [1] is 21% (inactive); in assay [2], 22.8% (inactive); in [3], 39.4% (inactive); in [4], 3.33% (active); in [5], 7.3% (active); in assay [6], 5.28% (active). Moreover, the growth in [7] was -11.3% (active); in [8], 7.97% (active); in assay [9], 20.8% (inactive); in [10], -69% (active).
For the compound `CC(=O)Nc1nc2c(s1)C1=CC[C@H]3[C@@H]4CC[C@H](OC(C)=O)[C@@]4(C)CC[C@@H]3[C@@]1(C)CC2`, the growth was 69.7% (inactive) in assay [1]; 91.7% (inactive) in [2]; 75.2% (inactive) in assay [3]; 55.6% (inactive) in assay [4]; 64.1% (inactive) in [5]; 87.2% (inactive) in [6]. Moreover, the growth was 39.3% (inactive) in assay [7], 54% (inactive) in [8], 32% (inactive) in assay [9] and 67.3% (inactive) in [10].
